From PubChem BioAssay
HSP90 refold inh – inhibitors of HSP90 luciferase refolding in rabbit reticulocyte lysate; AID 1789; luciferase refolding luminescence, 3 h; 290,000 tested, 0.91% active; inhibition, % at 5.6 µM;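 active means inhibition above the screen-wide mean plus 3 SD, computed separately per campaign, cut at about 16% in these data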;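 further: inhibitors lower the luminescence because luciferase stays unfolded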
AI-2 QS modul – modulates the Vibrio harveyi AI-2 quorum sensing system. Vibrio harveyi JMH597 AI-2 luminescence/OD600 ratio, 9 h; hits give low values; strain lacks LuxN and CqsS sensors; 0 = neutral-control median. activity change, % at 7.5 µM. 300,000 tested, 0.4% active. AID 2094; in the data active means activity change below about -75%, passing the limit was not always enough;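 further: luminescence divided by OD600 gain over 9 h not by final OD600 alone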
SMARCA2 activ – increases SMARCA2 function in MMTV reporter cells; 370,000 tested, 1% active; activation, % at 9.1 µM; MG213 cells, MMTV-luciferase reporter, dexamethasone, overnight; in the data active means activation above about 7.8%
PG9 binder – PG9 antibody binding by small molecule. TR-FRET gp120-PG9 antibody binding. inhibition, % at 6.7 µM. 360,000 tested, 0.43% active; in the data active means inhibition above about 8.5%
HSF1 inhib – HSF1 inhibition | 300,000 tested, 0.77% active | activity change, negative = inhibition, % at 7.5 µM (by protocol) | NIH3T3-HGL HSE-luciferase, MG132-induced, luminescence 8 h; hits give low values;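 active means more than half of replicate wells show activity change below -50%, luminescence cut by over half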;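 further: luciferase reports HSF-1 transcriptional activity via heat shock element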
FXN GAA850 act – increases GAA850 frataxin promoter reporter activity. 360,000 tested, 0.56% active. HEK293 lucGAA850 FXN promoter luciferase reporter, 24 h; percent of 10 µM SAHA response. AID 540364. activation, % at 6 µM;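 active means activation above the average of all compounds screened plus 3 SD, cutoff fixed separately per campaign, cut at about 7.5% in these data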
SMARCA2 act conf – SMARCA2 activation, confirmation screen; 3,500 tested, 30% active; MG213 cells, MMTV-luciferase with dexamethasone, luminescence, overnight; MG213 cells expressing E1A, Rb sequestered; DMSO wells 0%, reference activator 100%; shares compounds with SMARCA2 activ; activation, % at 9.1 µM;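 active means activation above its plate's cutoff, the mean activation of tested wells plus 3 SD, cut at about 7.9% in these data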
GAL4-VP16 Luc – GAL4-VP16 reporter activation counter-screen | shares compounds with SMARCA2 activ | HEK293 GAL4-VP16 pG5luc reporter, luciferase luminescence; scaled: DMSO wells 0%, SAHA wells 100% | activation, % at 9.1 µM | 3,500 tested, 41% active | AID 686939;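 active means activation above the solvent-only control well mean plus 3 SD, averaged across control plates, cut at about 5.2% in these data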
Hits are given with their value; – = inactive; · = not tested or not shown. An excerpt weighted towards active compounds, which were near 3.4% of everything screened.

SMILES	HSP90 refold inh	AI-2 QS modul	SMARCA2 activ	PG9 binder	HSF1 inhib	FXN GAA850 act	SMARCA2 act conf	GAL4-VP16 Luc
Cc1nnc(SCC(=O)NC(=O)Nc2ccc3c(c2)OCCO3)s1	–	–	11.0	–	–	–	–	–
CC(=O)N1CCn2c3c(c4cc(C)ccc42)CCCC31 (configuration not stated)	–	–	8.7	–	–	–	–	–
C#CCn1c(O)c(N=NC(=O)CNC(=O)c2cccnc2)c2ccccc21	–	–	9.8	–	–	–	–	–
CC1(O)C(c2ccccc2)=Nc2ccccc21 (configuration not stated)	·	·	9.5	–	·	–	11.9	12.7
COC(=O)c1cc2c(c3c4cc(C)ccc4n(S(=O)(=O)c4cccc(C)c4)c13)C(=O)N(Cc1ccc(N(C)C)cc1)C2	·	·	–	–	·	·	·	·
C/C(=N/NC(=O)c1ccco1)c1cccc(NC(=O)c2ccc(C)o2)c1	–	–	8.8	–	–	–	–	–
Nc1cccc(N=[N+]([O-])c2cccc(N)c2)c1	·	·	8.8	–	·	–	12.5	6.9
CCn1c(SCc2ccc(C(C)(C)C)cc2)nnc1-c1ccc(C(C)(C)C)cc1	·	·	–	·	·	·	·	·
COc1ccc(S(=O)(=O)N2Cc3ccccc3CC2C(=O)Nc2nccs2)cc1 (configuration not stated)	–	–	9.8	–	–	–	–	–
Cc1nc(NC(=O)/C=C/c2ccccc2)sc1C(=O)N(C)C	–	–	10	–	–	–	–	6.2
CCCCCCC12C(=Cc3cc(C)ccc31)c1ccccc1C(CC(=O)NCc1ccccc1)N2C(=O)OC (configuration not stated)	·	·	–	–	·	·	·	·
S=c1[nH]nc(Nc2cccc3ccccc23)s1	–	–	11	–	–	–	–	–
CC(C)CN1C(=O)[C@]2(CC(=O)N(C)C2c2ccccc2)c2cc(-n3cc(CO)nn3)ccc21 (some centres not stated)	·	·	–	·	·	·	·	·
CCOc1ccc(C=Nn2c(-c3cccc(OC(C)C)c3)n[nH]c2=S)cc1	·	·	–	·	·	·	·	·
Cc1noc(C)c1NC(=O)N(C)C[C@H]1OCc2cn(nn2)CCCC(=O)N([C@H](C)CO)C[C@@H]1C	·	·	–	–	·	·	·	·
COc1ccc(-c2nc(C#N)c(NCc3ccc(C)cc3)o2)cc1OC	–	–	–	–	–	–	·	·
O=C(CCNC(=O)c1ccccc1Cl)NCCCSc1ccccc1	·	·	–	–	·	–	·	·
Cc1ccc2c(c1)N(Cc1cccc(C#N)c1)C=NS2(=O)=O	–	–	–	–	–	–	·	·
CN(C(=O)c1cc2sccc2n1C)C1CCCCC1	–	–	8.9	–	–	–	–	7.5
CCSc1nnc(NC(=O)c2ccccc2)s1	–	–	11	–	–	–	–	5.5
COc1ccc(C(=O)OCC(=O)c2ccc3c(c2)NC(=O)CO3)cc1OC	·	·	8.6	–	·	–	–	–
O=C(Nc1ccc2[nH]ccc2c1)c1cc(-c2ccc(Cl)cc2)nc2ccccc12	·	·	–	·	·	·	·	·
CS(=O)(=O)Nc1ccc(C(=O)Nc2ccc(S(=O)(=O)Nc3nccs3)cc2)cc1	–	–	–	–	–	–	·	·
CCCC(=O)Nc1nnc(-c2ccc3c(c2)OCCO3)o1	–	–	10	–	–	–	–	–
CCOC(=O)C1=CCN(S(=O)(=O)c2ccc(Cl)cc2)C1c1ccc(Cl)c(Cl)c1 (configuration not stated)	·	·	–	–	·	·	·	·
SMILES	HSP90 refold inh	AI-2 QS modul	SMARCA2 activ	PG9 binder	HSF1 inhib	FXN GAA850 act	SMARCA2 act conf	GAL4-VP16 Luc
COc1ccc(C2N=C(c3ccccc3)NO2)cc1OC (configuration not stated)	–	–	8.6	–	–	–	14	9.6
Cc1ccc(C(=O)Nc2nnc(C)s2)cc1	–	–	13	–	–	–	–	16
c1ccc2oc(C3=NNC(=NC4CC4)SC3)cc2c1	–	–	9.5	–	–	–	–	6.5
Cc1ccc(S(=O)(=O)CCC(=O)OC(C)C(=O)Nc2ccc(N3CCOCC3)cc2)cc1 (configuration not stated)	·	·	–	–	·	–	·	·
c1ccc(CSc2nnc3ccc(-c4ccncc4)nn23)nc1	–	–	–	–	–	–	·	·
CNc1cc(-c2ccc(CC#N)cc2)ncn1	·	·	–	–	·	–	·	·
